The structures appear in SMILES notation. Values without a mark were called inactive. No rule for the calls is given here.

In the assay the target is Pantothenate synthetase (Mycobacterium tuberculosis (strain ATCC 25618 / H37Rv)) (UniProt P9WIL5). Put plainly: Recombinant Mtb pantothenate synthetase (PanC) inhibitors, coupled enzyme, confirmatory (AID 375).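 Also: 0% = full reaction with vehicle and 100% = no enzyme background.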 The settings on record: coupled enzyme assay; at 10 µM, stronger effect = higher value.
Pantothenate synthetase (Mycobacterium tuberculosis (strain ATCC 25618 / H37Rv)), sequence (P9WIL5 whole entry, looked up): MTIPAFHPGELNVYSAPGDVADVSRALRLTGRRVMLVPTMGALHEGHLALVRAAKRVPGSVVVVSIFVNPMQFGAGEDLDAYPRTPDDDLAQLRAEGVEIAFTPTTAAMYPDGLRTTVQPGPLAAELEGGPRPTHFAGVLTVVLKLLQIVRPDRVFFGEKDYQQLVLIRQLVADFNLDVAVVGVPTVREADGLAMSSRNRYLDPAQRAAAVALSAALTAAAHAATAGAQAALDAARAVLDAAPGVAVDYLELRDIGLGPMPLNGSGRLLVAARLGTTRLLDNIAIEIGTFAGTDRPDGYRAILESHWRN
For the compound `COc1ccc(C2/C(=C(/O)c3ccccc3)C(=O)C(=O)N2C)cc1` (configuration not stated), the inhibition (usually how much of the control response was suppressed) was 0%.
Next, `COc1ccc(OC)c(S(=O)(=O)N2c3ccccc3CC2C)c1` (configuration not stated): 0%; `CCn1c2ccccc2c2cc(Nc3cc(C)nc4ncnn34)ccc21`: 0%.
Next, `O=C(O)C1CCCN1C(=O)Nc1ccc(F)cc1` (configuration not stated): 2%; `CCOc1ccccc1NC(=O)CSc1nnc(Cc2cccn2C)n1-c1ccc(F)cc1`: 5%; `COC(=O)CC1SC(=O)NC1=O` (configuration not stated): 0%.
Next, `CC(C)(C)NCc1cc2ccccc2[nH]c1=O`: 0%.
`O=C(C1CCN(S(=O)(=O)Cc2ccccc2)CC1)N1CCN(c2ncccn2)CC1`: the inhibition was 0%.
Then `O=C(OCc1nnc(-c2ccccc2)o1)c1ccc(S(=O)(=O)NCc2ccco2)cc1`, with 0%.
For the compound `NC(=O)CSc1nnc(-c2cnccn2)n1-c1ccccc1`, the inhibition is 0%.
Then `CC(C)CC(c1nnnn1C(C)(C)C)N1CCN(C2CCCC2)CC1` (configuration not stated), with 0%; and `CCCCCn1c(CN2CCN(C)CC2)nc2c1c(=O)n(C)c(=O)n2C`, with 0%; and `COCCNC(=O)CC(NS(=O)(=O)c1ccc(NC(C)=O)cc1)C(C)C` (configuration not stated), with 0%.
Then `C=CCn1c(CC#N)nnc1N1CCOCC1`, with 0%; and `CCCn1c(NC(=O)C2COc3ccccc3O2)nc2ccccc21` (configuration not stated), with 0%.
Next, `COC(=O)c1ccccc1NC(=O)c1cc(-c2ccc(OC)c(OC)c2)on1`: 0%.
With `O=C(CCCn1c(=O)c2sccc2n(Cc2cc(=O)n3ccccc3n2)c1=O)NCc1ccco1`, the inhibition is 0%.

Source of the values: PubChem BioAssay.
